This is a sample that favours compounds with a hit; in the whole collection about 2.8% have one here.
SENP7 block: inhibitors of human SENP7 protease; Q9BQF6; recombinant SENP7, Z-RLRGG-aminoluciferin luminescence, 40 min; inhibition, % at 5 µM; actives 1.5% (n = 330,000);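 active means inhibition above about 50% at the single test dose, limit read from the data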;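 further: plate controls were DMSO with enzyme for no effect and no enzyme buffer wells for full effect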
Target sequence (Q9BQF6 706-1050 limits assumed): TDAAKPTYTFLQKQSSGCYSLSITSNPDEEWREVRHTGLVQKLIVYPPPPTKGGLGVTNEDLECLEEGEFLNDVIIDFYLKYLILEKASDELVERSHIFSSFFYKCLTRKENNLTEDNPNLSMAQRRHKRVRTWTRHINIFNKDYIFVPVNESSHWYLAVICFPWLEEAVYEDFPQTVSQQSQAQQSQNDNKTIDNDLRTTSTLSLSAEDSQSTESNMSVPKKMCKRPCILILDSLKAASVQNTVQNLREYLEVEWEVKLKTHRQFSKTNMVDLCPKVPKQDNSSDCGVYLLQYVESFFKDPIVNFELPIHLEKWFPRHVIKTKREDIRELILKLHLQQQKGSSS
Platelet DG rel: modulates dense granule release in human platelets. inhibition, %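 (compounds screened at 7.5 µM in platelet-rich plasma)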. actives 0.22% (n = 300,000). human platelet-rich plasma, SFLLRN dense granule ATP release, luminescence. AID 1663;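 active means mean replicate score, as percent of positive control, at or above 50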
SENP8 block-1: blocks the human protease SENP8. Q96LD8. purified SENP8, Z-RLRGG-aminoluciferin cleavage, luminescence. inhibition, % at 10 µM. actives 1.2% (n = 330,000). AID 2540; in the data active means inhibition above about 50%
SENP8 block-2: blocks human SENP8 cleavage of Nedd8 substrate. recombinant SENP8, Nedd8 substrate fluorescence. inhibition, % at 20 µM. actives 0.64% (n = 360,000); in the data active means inhibition mostly above about 40%, no sharp cut-off; inactive means mostly below about 27%
SENP6 block: blocks the human protease SENP6; Recombinant SENP6 catalytic domain, aminoluciferin luminescence; inhibition, % at 10 µM; actives 1.8% (n = 330,000); AID 2599;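 active means inhibition above about 50% at the single tested dose, limit read from the data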;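 further: plate controls were DMSO wells with enzyme for no effect and DMSO wells lacking enzyme for full effect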
HSP90 refold inh: blocks HSP90-mediated luciferase refolding in reticulocyte lysate; Rabbit reticulocyte lysate, luciferase refolding luminescence, 3 h; AID 1789; inhibition, % at 5.6 µM; actives 0.91% (n = 290,000);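 active means inhibition above the screen-wide mean plus 3 SD, computed separately per campaign, cut at about 16% in these data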;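 further: 0% = DMSO wells and 100% = 60 µM geldanamycin wells; inhibitors lower the luminescence because luciferase stays unfolded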
SENP8 conf: human SENP8 inhibition, confirmed; inhibition, % at 12.5 µM; actives 40% (n = 6,200); shares compounds with SENP7 block; Recombinant SENP8, Z-RLRGG-aminoluciferin luminescence, 60 min;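 active means mean inhibition across replicates above about 50%, limit read from the data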
SENP6 confirm: human SENP6 inhibition, confirmed. AID 488915. inhibition, % at 12.5 µM. actives 58% (n = 6,200). recombinant SENP6, Z-RLRGG-aminoluciferin luminescence. shares compounds with SENP7 block
SENP7 confirm: human SENP7 inhibition, confirmed | shares compounds with SENP7 block | recombinant SENP7, Z-RLRGG-aminoluciferin luminescence, 40 min | inhibition, % at 12.5 µM | actives 69% (n = 6,200) | AID 488917
Casp3 select: caspase-3 inhibition (SENP selectivity assay). AID 488918. actives 60% (n = 6,200). inhibition, % at 12.5 µM. purified caspase-3, Z-DEVD-aminoluciferin luminescence, 60 min. shares compounds with SENP7 block;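 active means mean inhibition above about 50%, limit read from the data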;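 further: plate controls were enzyme with DMSO for no effect and wells without caspase-3 for full effect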
Luc interf: luminescence interference (SENP counter-screen) | inhibition, % at 12.5 µM | shares compounds with SENP7 block | actives 39% (n = 6,200) | AID 488919 | Pre-incubated SENP8/Z-RLRGG-aminoluciferin, luciferase luminescence interference;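 active means mean inhibition above about 50% when retested at one dose, limit read from the data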;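 further: plate controls were DMSO wells with completed reaction for no effect and substrate without enzyme for full effect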
The depositor's hits bear a star; x = no result given.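 How the source made its calls, unless noted: active means mean inhibition above about 50% in the one-dose retest (limit read from the data); inactive means the rest.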

SMILES | SENP7 block | Platelet DG rel | SENP8 block-1 | SENP8 block-2 | SENP6 block | HSP90 refold inh | SENP8 conf | SENP6 confirm | SENP7 confirm | Casp3 select | Luc interf
CC(C)(C)C1CCN2CCCC(c3ccccc3)(C1)C2=O (stereo not given) | x | x | x | 6 | x | x | x | x | x | x | x
O=C(Nc1nc(COc2ccccc2)cs1)C1CCC1 | 10 | -10 | 1 | 12 | 54* | 0 | -28 | -20 | -11 | -7 | -3
Oc1ccc(NCc2cccc(OCc3ccccc3)c2)cc1 | 0 | 3 | -7 | 43* | 69* | 2 | -30 | -24 | -7 | -4 | 6
O=C(Nc1ccc(F)cc1)C(=O)c1c(O)[nH]c2ccc([N+](=O)[O-])cc12 | 4 | -2 | 53* | 36 | 75* | -2 | 66* | 68* | 91* | 74* | 36
C[C@H](O)[C@@H]1C(=O)N2CCc3ccc(N4CCN(C)CC4)cc3[C@@H]2C[C@@H]1N(C)C(=O)c1ccco1 | x | x | x | -4 | x | x | x | x | x | x | x
CC(OC(=O)[C@@H]1CCCN1C(=O)c1cccs1)C(=O)Nc1cccc([N+](=O)[O-])c1 (stereo not given in full) | 4 | x | 4 | 8 | 1 | x | x | x | x | x | x
CCNC(=O)C1CCCN(C(=O)c2ccccc2OC(F)(F)F)CC1 (stereo not given) | x | x | x | 23 | x | x | x | x | x | x | x
Cc1ccnc(NC(=O)c2ccc3c(c2)NC(=O)C(C)S3)c1 (stereo not given) | 25 | x | 41 | 5 | 55* | x | 20 | 36 | 27 | 36 | 34
Brc1ccc(-c2nc(-c3ccccc3)no2)o1 | 92* | 9 | 85* | 10 | 90* | -3 | -4 | 87* | 99* | 70* | 28
CCCC1CCC(c2ccc(OCC)cc2)=CC1=O (stereo not given) | 28 | -1 | 42 | 6 | 65* | 8 | 20 | 24 | 71* | 34 | 39
CCOc1ccc(NC(=O)C(c2ccccn2)N(C(=O)CCl)c2ccc(F)cc2)cc1 (stereo not given) | x | 9 | x | 11 | x | -8 | x | x | x | x | x
Cc1cccc(N2CCN(C(=O)c3ccc4c(c3)CCN4S(C)(=O)=O)CC2)c1C | -3 | 3 | 0 | 1 | -6 | -2 | x | x | x | x | x
O=C(Oc1ccc(Br)cc1C(=S)N1CCOCC1)c1ccc([N+](=O)[O-])cc1[N+](=O)[O-] | 1 | 3 | -6 | 31 | -12 | -2 | x | x | x | x | x
COc1ccc(C(=O)Nc2cccc(OC)c2)cc1 | 92* | 11 | 79* | 5 | 86* | 5 | 2 | 92* | 101* | 96* | 91*
Cn1nccc1C(=O)Nc1ccc2c(c1)OCCO2 | 71* | 47 | 55* | 14 | 81* | 6 | 58* | 58* | 88* | 88* | 65*
O=C1C2C3c4ccccc4C(c4ccccc43)C2C(=O)N1c1nc(-c2ccccc2)cs1 (stereo not given) | 4 | -6 | 6 | 29 | -5 | 0 | x | x | x | x | x
Cc1ccc(S(=O)(=O)N(C)c2ccc(C(=O)NCCc3ccccc3)cc2)cc1 | 2 | 0 | 2 | 11 | 1 | 3 | x | x | x | x | x
O=C1Nc2ccccc2S/C1=C/c1cccs1 | -9 | 2 | -24 | -2 | -14 | -8 | x | x | x | x | x
COC(=O)c1ccc(COn2nnc3ccccc32)cc1 | 52* | 11 | 37 | 13 | 56* | 11 | 34 | 32 | 76* | 70* | 34
N/C(=N\OC(=O)c1cc([N+](=O)[O-])ccc1Cl)c1ccccn1 | -4 | -4 | -10 | 7 | -8 | 0 | x | x | x | x | x
CCSc1nn2c(=O)c3ccccc3nc2s1 | 30 | -1 | 24 | 17 | 58* | 3 | 39 | 36 | 70* | 76* | 47
CC(C)(C)c1ccc(C(=O)Nc2cccnc2)cc1 | 62* | 8 | 53* | 9 | 69* | 3 | 12 | 55* | 86* | 66* | 62*

Bioassay records: PubChem BioAssay, several laboratories
